Screening data: PubChem, National Center for Advancing Translational Sciences (NCATS)
Hits are enriched below; roughly 8.8% of the tested compounds scored in any of these assays.
HT1080NT lethal = qHTS for induction of synthetic lethality in tumor cells producing 2HG: qHTS for the HT-1080-NT fibrosarcoma cell line; HT-1080-NT fibrosarcoma viability, CellTiter-Glo ATP luminescence, 48 h; Potency, µM (top dose mostly 46.1 µM), most hits filed as cytotoxic; 1.6% of 360,000 active; AID 686970, 2013;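 also: NT is the 2HG producing partner of a matched IDH1 knockdown line; nearly all actives have a fitted effect of over 55% in size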
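Toxicity toward the 2HG-producing NT line was scored as %Activity, normalised to DMSO and no-cell wells, from CellTiter-Glo luminescence after 48 hours' treatment.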
IL-1B inflam inh = qHTS for Inhibitors of Inflammasome Signaling: IL-1-beta AlphaLISA Primary Screen. THP-1 LPS/ATP IL-1B secretion, AlphaLISA, 16 h; hits give low values. activity change, % at 57.5 µM. 4.7% of 360,000 active; in the data active = activity change below about -50%; inconclusive = mostly about -30% to -49%
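Secreted IL-1B measured by AlphaLISA bead assay after 16 h compound exposure of THP-1 cells; compounds (final up to 57.5 uM) added 1 h before LPS (250 ng/mL) and ATP (1.25 mM) stimulation; lower signal means less secretion.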
HT1080 IDH1KD tx = qHTS for induction of synthetic lethality in tumor cells producing 2HG: qHTS for the HT-1080-IDH1KD cell line. HT-1080 IDH1 knockdown viability, ATP luminescence, 48 h. Potency, µM (doses to about 46.1 µM), hits mostly cytotoxic. 2% of 360,000 active. AID 686971, 2013
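Knockdown cells (IDH1KD HT-1080) received compounds 2 h after plating at 750 cells/well and were kept 48 h at 37 °C in 5% FBS RPMI. A CellTiter-Glo luminescence read gave % activity for curve fitting.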
KB-V1 MDR tox = qHTS assay for MDR1-selective chemotherapeutics: Primary screen using the drug-selected MDR subline cells KB-V1 | KB-V1 MDR cells viability, CellTiter-Glo, 72 h | Potency, µM (doses to about 46.1 µM), most hits filed as cytotoxic | 3.4% of 400,000 active | AID 1347076, 2019; also: nearly all actives have a fitted effect of over 60% in size
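Potencies derive from concentration-effect curves fitted to normalized luminescence (CellTiter-Glo) of KB-V1 cells treated for 72 h at 37 degrees C in phenol-red-free DMEM containing 10% FBS.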
KB-3-1 cytotox = qHTS assay for MDR1-selective chemotherapeutics: Primary screen using the parental adenocarcinoma cell KB-3-1. 1.4% of 400,000 active. AID 1347075, 2019. KB-3-1 viability, CellTiter-Glo ATP luminescence, 72 h. Potency, µM (series often up to 46.1 µM), actives largely listed as cytotoxic; also: nearly all actives have a fitted effect of over 60% in size
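KB-3-1 cells, DMEM (no phenol red) + 10% FBS; compound by pin transfer, 72 h, 37 °C. Readout: CellTiter-Glo luminescence after 10 min. Data normalized, curve-fitted.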
Each line names hits and unclear results; the compound was inactive in the other large screens. Unless noted, calls follow the shape of the dose curve; as a rule, active = well fitted curve in the direction sought with a large enough effect; inconclusive = small, poorly fitted or top-dose-only effect, or another doubt; inactive = no such curve, though single readings can be large; an effect the other way counts as inactive or inconclusive.

N=c1c2c(n(Cc3ccc([N+](=O)[O-])cc3)c3c1CCC3)CCCC2	none
COc1cccc(CN2CCC2(C)C(=O)Nc2cccc(Oc3ccccc3)c2)c1F (configuration not stated)	HT1080NT lethal inconclusive, HT1080 IDH1KD tx 6.5µM, KB-V1 MDR tox 7.3µM, KB-3-1 cytotox inconclusive
COc1ccc(CN2C(=O)c3ccccc3C2C(=O)NC2CCCCCC2)c(OC)c1 (configuration not stated)	IL-1B inflam inh -54
O=c1oc2ccccc2c(O)c1/C=N/c1ncccn1	none
COc1ccc(NC(=O)CN2C(=O)CCn3nc(-c4cccn4C)cc32)cc1Cl	none (no result: HT1080NT lethal, IL-1B inflam inh, HT1080 IDH1KD tx)
Cc1ccc(OCCCC(=O)NCc2ccco2)cc1	none
CC(C)(C)NC(=O)NC(=O)CN1CCN(Cc2ccccc2)CC1	none
O=[N+]([O-])c1c(C(Cl)Cl)nn(-c2ccccc2)c1N1CCOCC1	IL-1B inflam inh -80.6
COCCNc1cc(N2CCN(C3CCCCC3)CC2)c2noc3c2c1C(=O)c1ccccc1-3	none (no result: HT1080NT lethal, IL-1B inflam inh, HT1080 IDH1KD tx)
CC(C)NC(=O)CCCc1cn(C)c2ccccc12	none
COc1ccc2oc(C(=O)OCC(=O)N3CCC(C)CC3)c(C)c2c1	IL-1B inflam inh -55
COC(=O)CSc1nnc([C@H](Cc2ccccc2)NC(=O)OC(C)(C)C)o1	none
Cc1ccc2nc(-c3ccccc3)cc(C(=O)N3CCN(S(=O)(=O)c4c(C)noc4C)CC3)c2c1	none
Cc1ccc(N(Cc2ccccc2)C(=O)c2cc(S(=O)(=O)N3CCOCC3)ccc2Cl)cc1	IL-1B inflam inh inconclusive, KB-V1 MDR tox inconclusive, KB-3-1 cytotox inconclusive
O=C(/C=C1\NC2(CCCC2)Cc2ccccc21)N1CCOCC1	HT1080NT lethal inconclusive, HT1080 IDH1KD tx inconclusive
COc1cc2c(cc1OC)C(C)N(C(=O)c1cc3c(C)cc(C)cc3[nH]1)CC2 (configuration not stated)	HT1080NT lethal inconclusive, IL-1B inflam inh -81, HT1080 IDH1KD tx 6.5µM, KB-V1 MDR tox inconclusive, KB-3-1 cytotox inconclusive
Cc1nc(N=C(N)N)nc2ccccc12	IL-1B inflam inh -101.4, HT1080 IDH1KD tx inconclusive, KB-V1 MDR tox inconclusive, KB-3-1 cytotox 8.2µM
O=[N+]([O-])c1cccc(-c2ccc(CN3CCCCC3)o2)c1	none
CC(=O)Oc1ccc(C23c4ccccc4C2(OC(C)=O)c2cc(OC(C)=O)ccc23)cc1 (configuration not stated)	HT1080NT lethal 7.3µM, IL-1B inflam inh -93, HT1080 IDH1KD tx 7.3µM, KB-V1 MDR tox inconclusive, KB-3-1 cytotox inconclusive
O=[N+]([O-])c1cc(C(F)(F)F)ccc1Sc1nccn1Cc1ccccc1	IL-1B inflam inh inconclusive
CCOc1ccc(Nc2cc(=O)oc3ccccc23)cc1	KB-V1 MDR tox 13µM
CCOC(=O)c1ccc2c(c1)n(CC)c(/C=C/N(C)c1ccccc1)[n+]2CC	HT1080NT lethal 6.5µM, IL-1B inflam inh -89, HT1080 IDH1KD tx inconclusive
C=C(c1ccc(O)cc1)c1ccc(O)cc1	IL-1B inflam inh -59, HT1080 IDH1KD tx inconclusive
O=[N+]([O-])c1ccc2nc(/C=C/c3ccc(Cl)cc3)[nH]c2c1	HT1080NT lethal inconclusive, IL-1B inflam inh -93.9, HT1080 IDH1KD tx inconclusive, KB-V1 MDR tox inconclusive
O=C(N/N=C/c1cccc([N+](=O)[O-])c1)c1cc(-c2ccc3c(c2)OCO3)n[nH]1	none
CCOC(=O)Cc1csc(NC(=O)Nc2ccc(F)cc2)n1	none
COc1ccc(-c2cc(C(F)(F)F)nc(S(=O)(=O)CCCC(=O)Nc3cc(C)on3)n2)cc1OC	HT1080NT lethal 16µM, IL-1B inflam inh -110, HT1080 IDH1KD tx 21µM
CCc1cc(C(=O)N(C)CC(=O)Nc2c(Cl)cccc2Cl)sc1C	KB-V1 MDR tox 18µM
O=[N+]([O-])c1ccc(-c2csc(Nc3ccccc3)n2)cc1	none (no result: IL-1B inflam inh, KB-V1 MDR tox, KB-3-1 cytotox)
C[C@H]1CN([C@@H](C)CO)C(=O)c2cccc(NC(=O)Nc3ccc(C(F)(F)F)cc3)c2O[C@@H]1CN(C)S(=O)(=O)c1ccc(Cl)cc1	HT1080NT lethal inconclusive, IL-1B inflam inh inconclusive, HT1080 IDH1KD tx 25.9µM, KB-V1 MDR tox inconclusive, KB-3-1 cytotox inconclusive
COc1ccc(S(=O)(=O)NCc2ccccn2)cc1NC(=O)c1ccccc1	HT1080NT lethal 8.2µM, HT1080 IDH1KD tx 13µM, KB-V1 MDR tox inconclusive, KB-3-1 cytotox 13µM
O=C(CSc1nnc(CNC(=O)C23CC4CC(CC(C4)C2)C3)n1-c1ccc(F)cc1)Nc1ccc(F)cc1	KB-V1 MDR tox inconclusive
O=C(c1cc(-c2ccc(Br)cc2)n[nH]1)N1CCN(S(=O)(=O)c2ccc(Br)s2)CC1	none (no result: HT1080NT lethal, IL-1B inflam inh, HT1080 IDH1KD tx)
O=C(c1ccc(Br)s1)N1CCN(C/C=C/c2ccccc2)CC1	KB-V1 MDR tox 15µM
CCOc1cc(/C=N/NC(=O)Cn2nc([N+](=O)[O-])cc2C)cc(Br)c1OCc1ccccc1F	HT1080NT lethal inconclusive, HT1080 IDH1KD tx 10µM, KB-V1 MDR tox inconclusive, KB-3-1 cytotox inconclusive
CCOC(=O)c1cnc(Nc2nc3ccccc3o2)nc1C	HT1080NT lethal 2.8µM, HT1080 IDH1KD tx 3.5µM, KB-3-1 cytotox 11µM
C(=C/c1nccc2c1[nH]c1ccccc12)/c1ccc2c(c1)OCO2	HT1080NT lethal inconclusive, HT1080 IDH1KD tx 16µM
COc1ccc(C)cc1NC(=O)c1cc2c(s1)CCC2	KB-V1 MDR tox inconclusive
CN(Cc1ccccc1)c1nc2c(c(=O)[nH]c(=O)n2C)n1Cc1ccccc1	KB-V1 MDR tox 9.2µM
COc1cccc(N(C(=O)CCl)C(C(=O)NCCc2ccccc2)c2cccs2)c1 (configuration not stated)	HT1080NT lethal 1.6µM, IL-1B inflam inh inconclusive, HT1080 IDH1KD tx 1.3µM, KB-V1 MDR tox inconclusive, KB-3-1 cytotox inconclusive
COC(=O)[C@@]12C[C@@H](CC(=O)NCC3CCCCC3)C(=O)N(Cc3cccc4ccccc34)C1=CCC(C)(C)C2	KB-V1 MDR tox 21µM, KB-3-1 cytotox inconclusive
CC1CCC(C(C)C)C(OC(=O)C[n+]2cc(-c3ccc(Cl)cc3)n3c2CCC3)C1 (configuration not stated)	HT1080NT lethal inconclusive, IL-1B inflam inh -86.1, HT1080 IDH1KD tx inconclusive
Clc1ss/c(=N\c2ccccn2)c1Cl	IL-1B inflam inh -91
O=C(CSc1cc(Cl)ccc1Cl)NC1CCCc2ccccc21 (configuration not stated)	none
COc1ccc2[nH]cc(CCNC(=O)Cc3ccc(F)cc3)c2c1	none
Cc1cc(=O)oc2c(C)c(OC3CCCCC3=O)ccc12 (configuration not stated)	none
COc1ccc(/C=C(\C#N)C(=O)C(C)(C)n2cncn2)cc1	KB-V1 MDR tox inconclusive
